# Assay results: PMC7819943, “Rice protein-binding microarrays: a tool to detect cis-acting elements near promoter regions in rice”
# The full ranking holds about 35,000 sequences; the median of “fluorescence intensity (a.u.)” is about 10,000, and the highest 2% start at about 52,000. Shown is part of a subset that was picked to be rich in the highest values.
# Target: T1, OsWOX13 (Oryza sativa, UniProt Q5QMM3 1-267)
# T1 sequence: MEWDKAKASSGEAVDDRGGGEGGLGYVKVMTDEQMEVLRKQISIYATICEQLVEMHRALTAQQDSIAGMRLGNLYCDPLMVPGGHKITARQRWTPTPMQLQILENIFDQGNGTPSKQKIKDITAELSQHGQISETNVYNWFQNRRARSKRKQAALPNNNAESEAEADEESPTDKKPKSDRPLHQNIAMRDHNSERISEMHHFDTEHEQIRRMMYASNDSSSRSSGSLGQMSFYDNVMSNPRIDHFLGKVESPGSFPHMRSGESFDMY
# Experiment: protein-binding microarray (RPBM); PBS, 2% BSA, 51.3 ng/ul salmon testes DNA, 50 uM zinc acetate, 200 nM TF, 25 C, 1 h; high values mean tight binding
# Details: protein: recombinant; tags: N-terminal polyhistidine and DsRed monomer fusion (pET32a); label: CyDye5-dUTP incorporated in the synthesized complementary strand; 3' TTTTT single-stranded linker to array surface; dsDNA, one strand shown
# Summary of the method: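 Using Ni–NTA, transcription factors fused N-terminally to polyhistidine and DsRed were purified after expression in E. coli BL21-CodonPlus. These were incubated at 200 nM with a blocked, double-stranded custom Agilent array for 1 h at 25 °C in a buffer containing 50 µM zinc acetate, and the array was washed. The binding signal is per-feature fluorescence intensity (arbitrary units) on an Axon 4000B scanner.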
row,Sequence,binding signal
1,TAGCTAATTTGCACCCACATGCATGTGCTTCGAGTAGTTACGGAGTCACCTAGTGCAG,7070 fluorescence intensity (a.u.)
2,TCTTCTGATTGCTTTCACACAAGATCCAGCAAAATTAATTCGGAGTCACCTAGTGCAG,16900 fluorescence intensity (a.u.)
3,CGTAGAAGGGATTGGGTGAAATTACATGGGCATATAGGGACGGAGTCACCTAGTGCAG,4240 fluorescence intensity (a.u.)
4,ACATGATAGACTAATGAGTAGATTGTTGTCCTAATTAGCTCGGAGTCACCTAGTGCAG,54100 fluorescence intensity (a.u.)
5,CAAGAAATGACTTAATTAGAAAACCTCTTTGGAGCACCCACGGAGTCACCTAGTGCAG,11000 fluorescence intensity (a.u.)
6,TAAGTAATTATTAATTCTTTTCCTATCATTTGATTTATTGCGGAGTCACCTAGTGCAG,11700 fluorescence intensity (a.u.)
7,ATTATTGATTTGATGAAACTAATTTAGTATTATAAATATTCGGAGTCACCTAGTGCAG,34600 fluorescence intensity (a.u.)
8,ATTAATTATTAATTTACTTTTGACAATTACTAATTAGCCACGGAGTCACCTAGTGCAG,56700 fluorescence intensity (a.u.)
9,TTTACACTATAATTATATTCACTTATACATTGTAATTACACGGAGTCACCTAGTGCAG,13800 fluorescence intensity (a.u.)
10,TGTCCTCCTGCTCCTGATTGGATCGGTAGAAAGGTGGCGGCGGAGTCACCTAGTGCAG,11000 fluorescence intensity (a.u.)
11,ATTTTGTGGTAATCTATACAAATTACTATATCCCCAATTGCGGAGTCACCTAGTGCAG,4670 fluorescence intensity (a.u.)
12,TCAAATATGACTAAATTAGTAGTTAAGTAGTATGGGAGAACGGAGTCACCTAGTGCAG,13400 fluorescence intensity (a.u.)
13,TAGCCAATCTAATAGCTCATTCATATAATAATTACATACTCGGAGTCACCTAGTGCAG,4410 fluorescence intensity (a.u.)
14,AATATCCCATGATTGACTAGCTAGATGAATCCATATGGGTCGGAGTCACCTAGTGCAG,36500 fluorescence intensity (a.u.)
15,TAATTAAATTGTCATATCACTTCTTAACTTATTGGACTAACGGAGTCACCTAGTGCAG,5280 fluorescence intensity (a.u.)
16,TTTCTTTTGAAATTGATTACAATCTACATAAGGAGAGTCGCGGAGTCACCTAGTGCAG,16500 fluorescence intensity (a.u.)
17,ATTATTGAACGAATGATTATCGTAGATTATACATCTAGCCCGGAGTCACCTAGTGCAG,28400 fluorescence intensity (a.u.)
18,CCTAATTGCACCATGATTTGATAATGTTGTGCTACAGTAACGGAGTCACCTAGTGCAG,42600 fluorescence intensity (a.u.)
19,CGTACCAGCTGATTGATGGTGTCACTCACCAAATGTTCTTCGGAGTCACCTAGTGCAG,34300 fluorescence intensity (a.u.)
20,TTCTAATCAAGCTTTCTGGTTAATTTCTCTATGAATTTAACGGAGTCACCTAGTGCAG,5250 fluorescence intensity (a.u.)

row,Sequence,binding signal
1,ATTGATTGACCGAGCGCACTACTCTTTATCTTTTCGATTGCGGAGTCACCTAGTGCAG,64900 fluorescence intensity (a.u.)
2,ACGTAATTATAGCTTATTTTGTTATGAGTTATTTTATCACCGGAGTCACCTAGTGCAG,24500 fluorescence intensity (a.u.)
3,CTTAATGTATGTTGATTTGTCATCACATGTATGATTAGGGCGGAGTCACCTAGTGCAG,56400 fluorescence intensity (a.u.)
4,CGTAATTGCATCTCTATTTTCATCTCTACTTCATTTCTCTCGGAGTCACCTAGTGCAG,37900 fluorescence intensity (a.u.)
5,TGCTAATAAATCTTGATTTGTTTCACATAGAAGCTGCATCCGGAGTCACCTAGTGCAG,26400 fluorescence intensity (a.u.)
6,GCTCGATTGGATAATTCTTCTGCATAACTAGCCAGTGGAGCGGAGTCACCTAGTGCAG,26800 fluorescence intensity (a.u.)
7,CATTTGCTAATGACGGATTAATTAGGGTTTATAAATTCGTCGGAGTCACCTAGTGCAG,24400 fluorescence intensity (a.u.)
8,TTAATTAGACTGACATGTGGGGTCCGCGTGGGTCCCACCACGGAGTCACCTAGTGCAG,20200 fluorescence intensity (a.u.)
9,TTAATTAGATGCTCATATAAATATGGTGAAACCTGCATGCCGGAGTCACCTAGTGCAG,21500 fluorescence intensity (a.u.)
10,CATAATTGAGTCTGATTGGCACAAACCTAGAGAACATGCCCGGAGTCACCTAGTGCAG,65500 fluorescence intensity (a.u.)
11,ATGTAAATCAATTGTTTAGTGTTGGATCTATAAGCAACATCGGAGTCACCTAGTGCAG,4370 fluorescence intensity (a.u.)
12,AAATGATTTGATCTAAATTGATAAGTTACTGAGGAGTGCGCGGAGTCACCTAGTGCAG,64800 fluorescence intensity (a.u.)
13,ACATCACTAATTAATGTAATTTAAGTGGCTCATTTGCTCACGGAGTCACCTAGTGCAG,31900 fluorescence intensity (a.u.)
14,TGGCCTTGATTTGCTTCCTGAATGTGCCTGCTTCCTTACACGGAGTCACCTAGTGCAG,18100 fluorescence intensity (a.u.)
15,CAAAAGAACAATTATTGATCAACTAATGTACACGTCCCAGCGGAGTCACCTAGTGCAG,13900 fluorescence intensity (a.u.)
16,ACATCTAATTTGAAATGGATGTAGTATATTCTAATTGCATCGGAGTCACCTAGTGCAG,17000 fluorescence intensity (a.u.)
17,TGCTAATGACTGATTAATTAGGCTTAATAAATTTGTCTCGCGGAGTCACCTAGTGCAG,64800 fluorescence intensity (a.u.)
18,TAATAGATAGATAGATAGATAGATAGATTAGTAATTTAGACGGAGTCACCTAGTGCAG,30600 fluorescence intensity (a.u.)
19,TAACGGATTGATACATCTGGTTACAAATGTGCACTACATACGGAGTCACCTAGTGCAG,3880 fluorescence intensity (a.u.)
20,CTTGACAGGCACCGTGATACTTGGGTTCTTGATATAACTGCGGAGTCACCTAGTGCAG,34400 fluorescence intensity (a.u.)

row,Sequence,binding signal
1,CTGCAACTAAATTTTAGGATTAATTTAAGGAACTTTCGGGCGGAGTCACCTAGTGCAG,11300 fluorescence intensity (a.u.)
2,ATAGATGAAGAATAAATATGATTGGTAGAGAAGAGAGATGCGGAGTCACCTAGTGCAG,25600 fluorescence intensity (a.u.)
3,TTGATAGTAAATCAAACATTAATAAAGGCCTGTTCACTTTCGGAGTCACCTAGTGCAG,8860 fluorescence intensity (a.u.)
4,CATTTGCTGGATGTGCTCCTTACTTAATATTTATGCATGGCGGAGTCACCTAGTGCAG,52600 fluorescence intensity (a.u.)
5,GTACATTTTAATGATTATATTATGATGATGAAAATTGTATCGGAGTCACCTAGTGCAG,15300 fluorescence intensity (a.u.)
6,GTGTAATTATACTATAATTGTACTGTAATTACATCTGTCACGGAGTCACCTAGTGCAG,56600 fluorescence intensity (a.u.)
7,ATTTTGAAGTTCCTGTAAGTTGGACATATCTACTGGTTCCCGGAGTCACCTAGTGCAG,65500 fluorescence intensity (a.u.)
8,TCATGAAATTAATAGGATGCCACGTCGACTTGGTTGTTCCCGGAGTCACCTAGTGCAG,3510 fluorescence intensity (a.u.)
9,GATTAATTAGACTTAATAAATTTGTCTCACGGTTTACGGACGGAGTCACCTAGTGCAG,40500 fluorescence intensity (a.u.)
10,GTCTTTATTTGATTGATCATCTGGCATCAATCAATCGGCTCGGAGTCACCTAGTGCAG,65500 fluorescence intensity (a.u.)
11,TAAGTATCCTTGATTGATTGCCTGATCGATCAGCTGCTAGCGGAGTCACCTAGTGCAG,55000 fluorescence intensity (a.u.)
12,TTATAATTAGTATTTTCATTGTTGTTAGATGATAAAACATCGGAGTCACCTAGTGCAG,17500 fluorescence intensity (a.u.)
13,AATTTTGATAGGGTAGAATTGAAAATGTTTATTTGGATTGCGGAGTCACCTAGTGCAG,10500 fluorescence intensity (a.u.)
14,TTAAATGATAGAAATACAATTATTACGGAATAGAATGTAGCGGAGTCACCTAGTGCAG,29100 fluorescence intensity (a.u.)
15,TTTAAATTGTAATCCTACTTGAACTCTTCTTTATTTTCTTCGGAGTCACCTAGTGCAG,6760 fluorescence intensity (a.u.)
16,ATTTGATTGACGAGGTATAGTAAAATGCGTCAACTTATGTCGGAGTCACCTAGTGCAG,63200 fluorescence intensity (a.u.)
17,ATGATTGCCGTATGATATGTGATACGAAAGAGTTGGGGATCGGAGTCACCTAGTGCAG,32700 fluorescence intensity (a.u.)
18,AGAAAATTAATGTTCAACAAACTCGTCACAAATTAAGTTTCGGAGTCACCTAGTGCAG,13600 fluorescence intensity (a.u.)
19,TGCTAATGACTGATTAATTAGGCTTAATAAATTCGTCTTGCGGAGTCACCTAGTGCAG,35300 fluorescence intensity (a.u.)
